PubChem BioAssay (NCATS)
Inconclusive results are not listed. Activity calls are given as the source filed them. Calls follow the shape of the dose curve; as a rule, active = well fitted inhibition curve with a large enough effect; inconclusive = small, poorly fitted or top-dose-only effect; inactive = flat fitted curve, though single readings scatter. Peptide text beside a SMILES is read from it.

Columns and labels:
Test in all cases: qHTS profiling for inhibitors of Plasmodium falciparum proliferation (AID 504749); also: nearly all actives have a fitted effect of over 60% in size
Conditions in all cases: P. falciparum in erythrocytes, SYBR Green DNA, 72 h; series mostly up to 28.7 µM
[1] = test system: ATS95
Method in brief: (§1)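 Quantitative HTS: compounds pinned into medium, infected erythrocytes added (0.3% parasitemia, 2.5% hematocrit), 72 h culture at 37 C under 5% CO2. Saponin/Triton lysis with SYBR Green I, overnight RT, then fluorescence read.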

[2] = test system: C2A
Method in brief: as §1

[3] = test system: CP185
Method in brief: as §1

[4] = test system: CP191
Method in brief: as §1

[5] = test system: CP192
Method in brief: as §1

[6] = test system: CP194
Method in brief: as §1

[7] = test system: CP201
Method in brief: as §1

[8] = test system: CP203
Method in brief: as §1

[9] = test system: CP211
Method in brief: as §1

[10] = test system: CP215
Method in brief: as §1

[11] = test system: CP217
Method in brief: as §1

[12] = test system: CP237
Method in brief: as §1

[13] = test system: CP238
Method in brief: as §1

[14] = test system: CP247
Method in brief: as §1

[15] = test system: CP250
Method in brief: as §1

[16] = test system: CP252
Method in brief: as §1

[17] = test system: CP256
Method in brief: as §1

[18] = test system: CP260
Method in brief: as §1

[19] = test system: CP262
Method in brief: as §1

[20] = test system: CP265
Method in brief: as §1

Measured: Potency
Potency is read from the fitted curve at half-maximal effect.

COc1cc(OC)c(C(=O)CCCN2CCCC2)c(OC)c1
inactive: [1] | [2] | [3] | [4] | [5] | [6] | [7] | [8] | [9] | [10] | [11] | [12] | [13] | [14] | [15] | [16] | [17] | [18] | [19] | [20]

CCCCc1ccc2nc(NC(=O)OC)[nH]c2c1
inactive: [1] | [2] | [3] | [4] | [5] | [6] | [7] | [9] | [10] | [11] | [12] | [13] | [14] | [15] | [16] | [17] | [18] | [19] | [20]

Cc1nc2n(c(=O)c1CCN1CCC(c3noc4cc(F)ccc34)CC1)CCCC2
inactive: [1] | [2] | [3] | [4] | [5] | [6] | [7] | [9] | [10] | [11] | [13] | [14] | [15] | [16] | [17] | [19] | [20]

CCN(CC)CCOc1ccc(Cc2ccccc2)cc1
inactive: [1] | [2] | [3] | [4] | [5] | [6] | [7] | [9] | [10] | [11] | [12] | [13] | [15] | [16] | [17] | [19] | [20]

CCCCN(CCCC)CCC(O)c1cc2c(Cl)cc(Cl)cc2c2cc(C(F)(F)F)ccc12 (stereo not drawn)
active: [1] 7.9 nM | [2] 25.1 nM | [3] 28.2 nM | [4] 12.6 nM | [5] 10.2 nM | [6] 32.2 nM | [7] 51 nM | [9] 64.2 nM | [10] 28.7 nM | [11] 12.6 nM | [12] 5.6 nM | [13] 7.9 nM | [14] 17.8 nM | [15] 31.6 nM | [16] 15.8 nM | [17] 141 nM | [18] 6.3 nM | [19] 18.1 nM | [20] 31.6 nM

CN(C)CCc1c[nH]c2ccc(Cn3cncn3)cc12
inactive: [1] | [2] | [3] | [4] | [5] | [6] | [7] | [9] | [10] | [11] | [12] | [13] | [14] | [16] | [17] | [18] | [19] | [20]

Cc1ccc(C)c(OCCCC(C)(C)C(=O)O)c1
inactive: [1] | [2] | [3] | [4] | [5] | [6] | [7] | [9] | [10] | [11] | [12] | [13] | [14] | [15] | [16] | [17] | [18] | [19] | [20]

CCCCCCCCCCCCCCCCCCCCCCO
inactive: [1] | [2] | [3] | [4] | [5] | [7] | [8] | [9] | [10] | [11] | [12] | [13] | [14] | [15] | [16] | [17] | [18] | [19] | [20]

Nc1cccc2c1CN(C1CCC(=O)NC1=O)C2=O (stereo not drawn)
inactive: [1] | [2] | [3] | [4] | [5] | [6] | [7] | [9] | [10] | [11] | [12] | [13] | [14] | [15] | [16] | [17] | [18] | [19] | [20]

Cc1c(OCC(F)(F)F)ccnc1CS(=O)c1nc2ccccc2[nH]1 (stereo not drawn)
inactive: [1] | [2] | [3] | [4] | [5] | [6] | [7] | [9] | [10] | [11] | [12] | [13] | [14] | [15] | [16] | [17] | [18] | [19] | [20]

CNC[C@@H](O)[C@@H](O)[C@H](O)[C@H](O)CO
inactive: [1] | [2] | [3] | [4] | [5] | [6] | [7] | [9] | [10] | [11] | [12] | [13] | [14] | [15] | [16] | [17] | [18] | [19] | [20]

CN(C)C(=O)COC(=O)Cc1ccc(OC(=O)c2ccc(N=C(N)N)cc2)cc1
inactive: [1] | [2] | [3] | [4] | [5] | [6] | [7] | [9] | [11] | [12] | [13] | [14] | [15] | [16] | [17] | [18] | [19] | [20]

O=P(O)(O)C(O)(Cn1ccnc1)P(=O)(O)O
inactive: [1] | [2] | [3] | [4] | [5] | [6] | [7] | [9] | [10] | [11] | [12] | [13] | [14] | [15] | [16] | [17] | [18] | [19] | [20]

COc1cc2c(cc1OC)C1CC(=O)C(CC(C)C)CN1CC2 (stereo not drawn)
inactive: [1] | [2] | [3] | [4] | [5] | [6] | [7] | [9] | [10] | [11] | [12] | [13] | [14] | [15] | [16] | [17] | [18] | [19] | [20]

Oc1ccc(OCc2ccccc2)cc1
inactive: [1] | [2] | [3] | [4] | [5] | [6] | [7] | [9] | [10] | [11] | [12] | [13] | [14] | [15] | [16] | [17] | [18] | [20]

CCCc1cc(=O)[nH]c(=S)[nH]1
inactive: [1] | [2] | [3] | [4] | [5] | [6] | [7] | [9] | [10] | [11] | [12] | [13] | [14] | [15] | [16] | [17] | [18] | [19] | [20]

CC1(C)NC(=O)N(c2ccc([N+](=O)[O-])c(C(F)(F)F)c2)C1=O
inactive: [1] | [2] | [3] | [4] | [5] | [6] | [7] | [9] | [10] | [11] | [12] | [13] | [14] | [15] | [16] | [17] | [18] | [19] | [20]

CS(=O)(=O)OCCCCOS(C)(=O)=O
inactive: [1] | [2] | [3] | [4] | [5] | [6] | [7] | [9] | [10] | [11] | [12] | [13] | [14] | [15] | [16] | [17] | [18] | [19] | [20]

N[C@@H](Cc1cc(I)c(Oc2cc(I)c(O)c(I)c2)c(I)c1)C(=O)O
inactive: [1] | [2] | [3] | [4] | [5] | [6] | [7] | [9] | [10] | [11] | [12] | [13] | [14] | [15] | [16] | [17] | [18] | [19] | [20]

COC(=O)[C@H](Cc1ccccc1)NC(=O)[C@@H](N)CC(=O)O (H-Asp-Phe-OMe)
inactive: [1] | [2] | [3] | [4] | [5] | [6] | [7] | [9] | [10] | [11] | [12] | [13] | [14] | [15] | [16] | [17] | [18] | [19] | [20]

C=C(c1ccc(C(=O)O)cc1)c1cc2c(cc1C)C(C)(C)CCC2(C)C
inactive: [1] | [2] | [3] | [4] | [5] | [6] | [7] | [9] | [10] | [11] | [12] | [13] | [14] | [15] | [16] | [17] | [19] | [20]

C[C@H](Cn1cnc2c(N)ncnc21)OCP(=O)(O)O
inactive: [1] | [2] | [3] | [4] | [5] | [6] | [7] | [9] | [10] | [11] | [12] | [13] | [14] | [15] | [16] | [17] | [19] | [20]

COc1ccc2cc([C@H](C)C(=O)O)ccc2c1
inactive: [1] | [2] | [3] | [4] | [5] | [6] | [7] | [9] | [10] | [11] | [13] | [14] | [15] | [16] | [17] | [19] | [20]

CCC1=C(C)CN(C(=O)NCCc2ccc(S(=O)(=O)NC(=O)NC3CCC(C)CC3)cc2)C1=O (stereo not drawn)
inactive: [1] | [2] | [3] | [4] | [5] | [6] | [7] | [9] | [10] | [11] | [12] | [13] | [14] | [15] | [16] | [17] | [18] | [19] | [20]

CC(C)(S)[C@@H](N)C(=O)O
inactive: [1] | [2] | [3] | [4] | [6] | [7] | [8] | [9] | [10] | [11] | [12] | [13] | [14] | [15] | [16] | [17] | [18] | [19] | [20]

Cc1cc2c(s1)Nc1ccccc1N=C2N1CCN(C)CC1
inactive: [1] | [2] | [3] | [4] | [5] | [6] | [7] | [9] | [10] | [11] | [12] | [13] | [14] | [15] | [16] | [17] | [18] | [19] | [20]

NNc1nncc2ccccc12
inactive: [1] | [2] | [3] | [5] | [6] | [7] | [9] | [11] | [13] | [16] | [19]
active: [4] 3550 nM

Nc1ccc(S(N)(=O)=O)cc1
inactive: [1] | [2] | [3] | [4] | [5] | [6] | [7] | [9] | [10] | [11] | [12] | [13] | [14] | [15] | [16] | [17] | [18] | [19] | [20]

CNC[C@H](O)c1ccc(O)c(O)c1
inactive: [1] | [2] | [3] | [4] | [5] | [6] | [7] | [9] | [11] | [12] | [13] | [14] | [15] | [16] | [17] | [18] | [19] | [20]
